Test results: PubChem BioAssay (Tox21)
Several values for one entry are separate records, joined by “and”; a condition that tells them apart may be missing. Equal entries are not always repeated. Inconclusive results are not listed. Where a call stands in place of a potency, no number is given. Activity calls are given as the source filed them. Unless noted, calls follow the shape of the dose curve; as a rule, active = well fitted curve in the direction sought with a large enough effect in the repeat runs; inconclusive = weak or mixed curves; inactive = no such curve, though single readings can be large; an effect the other way counts as inactive or inconclusive.

Key:
[1] = qHTS assay for small molecules that induce genotoxicity in human embryonic kidney cells expressing luciferase-tagged ATAD5 (AID 651632); also: nearly all actives have a fitted effect of over 15% in size; also: potency is read from the fitted curve at half-maximal effect
Method in brief: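 Luminescent reporter readout, HEK293T ATAD5-luc line: 16 hr drug exposure (37C, 5% CO2) followed by Amplite, 30 min RT.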

[2] = qHTS assay for small molecule agonists of the p53 signaling pathway - cell viability (AID 651633; calls by dose curve;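 also: p53RE-bla HCT reporter cells with a stable beta-lactamase p53 reporter; series mostly up to about 83 µM; nearly all actives have a fitted effect of over 30% in size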)
Method in brief: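 p53RE-bla cells, seeded at 4,000 per well and rested 5 h at 37 C/5% CO2, received compounds in DMSO for 16 h at 37 C. CellTiter-Glo was then added, and luminescence was read after 30 min at room temperature to gauge cytotoxicity.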

[3] = qHTS assay for small molecules that induce genotoxicity in human embryonic kidney cells expressing luciferase-tagged ATAD5 - cell viability (AID 651634; calls by dose curve; also: nearly all actives have a fitted effect of over 25% in size)
Method in brief: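 Viability read: CellTiter-Fluor fluorescence, 30 min at 37C. Cells: HEK293T, luciferase-tagged ATAD5. Exposure: 15.5 hr, 37C, 5% CO2, compound or DMSO vehicle.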

[4] = qHTS assay for small molecule disruptors of the mitochondrial membrane potential - cell viability (AID 720634; calls by dose curve;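 also: human HepG2 liver cancer cells; series mostly up to about 83 µM; nearly all actives have a fitted effect of over 20% in size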)
Method in brief: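 HepG2, 1 hr compound, 37 C. ATP luminescence via CellTiter-Glo, 30 min RT, same well as m-MPI.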

[5] = qHTS assay to test for compound auto fluorescence at 590 nm (red) in HepG2 cells (AID 720674)
Method in brief: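 Compound auto-fluorescence is scored relative to Rose Bengal sodium, measured at 540/590 nm in live HepG2 cultures after 1 hr compound contact (37 C, 5% CO2).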

[6] = qHTS assay to test for compound auto fluorescence at 535 nm (green) in HepG2 cells (AID 720675)
[7] = qHTS assay to test for compound auto fluorescence at 460 nm (blue) in HEK293 cells (AID 720678)
Method in brief: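 Intrinsic compound fluorescence is recorded in live HEK293 cultures after overnight incubation at 37C, 5% CO2, using excitation 405 nm and emission 460 nm. Values are referenced to triamterene.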

[8] = qHTS assay to test for compound auto fluorescence at 590 nm (red) in HEK293 cells (AID 720679)
Method in brief: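 Red autofluorescence, HEK293 cells: 2,000 cells/well; attach 4-5 hr 37C; add 23 nL cpd or DMSO; incubate o/n 37C 5% CO2; read Ex540/Em590; Rose Bengal sodium reference.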

[9] = qHTS assay to test for compound auto fluorescence at 535 nm (green) in HEK293 cells (AID 720680)
[10] = qHTS assay to test for compound auto fluorescence at 460 nm (blue) in HEK293 cell free culture (AID 720681)
Method in brief: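 Test compounds were pinned into cell-free culture medium (DMEM with 10% FBS) and fluorescence was read directly at Ex/Em 405/460 nm. Signals were expressed as fluorescence equivalents of triamterene, with DMSO vehicle as control.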

[11] = qHTS assay to test for compound auto fluorescence at 535 nm (green) in HEK293 cell free culture (AID 720682)
Method in brief: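 Each library compound, or DMSO control, is added by pintool to medium alone, comprising DMEM and 10% FBS. Emission at 535 nm following 485 nm excitation is quantified against fluorescein.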

[12] = qHTS assay to test for compound auto fluorescence at 590 nm (red) in HEK293 cell free culture (AID 720683)
Method in brief: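 Tox21 10K library compounds were pinned into cell-free DMEM with 10% FBS and fluorescence was read at excitation 540 nm. Activity is expressed as Rose Bengal sodium equivalency.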

[13] = qHTS assay to test for compound auto fluorescence at 590 nm (red) in HepG2 cell free culture (AID 720684)
Method in brief: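 Red fluorescence (540 nm excitation, 590 nm emission) was measured after compound transfer into cell-free MEM supplemented with 10% FBS. Values are equivalencies against Rose Bengal sodium.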

[14] = qHTS assay to test for compound auto fluorescence at 460 nm (blue) in HepG2 cell free culture (AID 720685)
Method in brief: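 Compound (23 nL) or DMSO pinned into cell-free MEM with 10% FBS; blue fluorescence read at 405/460 nm excitation/emission, expressed as auto-fluorescence equivalency to triamterene.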

[15] = qHTS assay to test for compound auto fluorescence at 535 nm (green) in HepG2 cell free culture (AID 720686)
[16] = qHTS assay to test for compound auto fluorescence at 460 nm (blue) in HepG2 cells (AID 720687)
Method in brief: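 Cells (2,000/well in MEM with 10% FBS) attached overnight at 37 C, then were exposed to compound or DMSO for 1 hr at 37 C, 5% CO2. Fluorescence read at Ex/Em 405/460 nm, expressed as triamterene-equivalent signal.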

[17] = molecular target: Glucocorticoid receptor (Homo sapiens) (UniProt P04150); experiment: qHTS assay to identify small molecule agonists of the glucocorticoid receptor (GR) signaling pathway (AID 720691; active = well fitted activation curve with a large enough effect in the signal ratio in the repeat runs, not every such curve was filed as active; the % refers to the signal ratio)
Method in brief: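 qHTS in GR-bla HeLa cells: 4 h settling at 37 C/5% CO2, 18 h compound incubation at 37 C, 2 h LiveBLAzer B/G FRET substrate at room temperature, fluorescence intensity measured.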

[18] = molecular target: Glucocorticoid receptor (Homo sapiens) (UniProt P04150); experiment: qHTS assay to identify small molecule antagonists of the glucocorticoid receptor (GR) signaling pathway (AID 720692; active = well fitted inhibition curve with a large enough effect in the signal ratio in the repeat runs, not every such curve was filed as active; the % refers to the signal ratio)
Method in brief: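 Inhibition of glucocorticoid signalling is measured in HeLa cells with a GRE-controlled beta-lactamase reporter; cells are co-treated with compound and 5 nM dexamethasone (final) for 18 h before FRET substrate readout.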

[19] = qHTS assay for small molecule disruptors of the mitochondrial membrane potential (AID 720635); also: potency is read from the fitted curve at half-maximal effect
Method in brief: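 HepG2 cells (2,000/well) attached overnight at 37C, then took compound for 1 hr at 37C, 5% CO2. Mito-MPS dye was added for 30 min; fluorescence was read at 490/535 nm (monomers) and 540/590 nm (aggregates).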

[20] = qHTS assay for small molecule agonists of the p53 signaling pathway (AID 651631; calls by dose curve; also: nearly all actives have a fitted effect of over 15% in size)
Method in brief: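 Beta-lactamase reporter activity under p53 response elements was quantified in HCT-116 cells by FRET fluorescence, following 16 h incubation with test compounds at 37 °C and 2 h substrate development at room temperature.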

Sequence of Glucocorticoid receptor (Homo sapiens) (P04150 whole entry, looked up): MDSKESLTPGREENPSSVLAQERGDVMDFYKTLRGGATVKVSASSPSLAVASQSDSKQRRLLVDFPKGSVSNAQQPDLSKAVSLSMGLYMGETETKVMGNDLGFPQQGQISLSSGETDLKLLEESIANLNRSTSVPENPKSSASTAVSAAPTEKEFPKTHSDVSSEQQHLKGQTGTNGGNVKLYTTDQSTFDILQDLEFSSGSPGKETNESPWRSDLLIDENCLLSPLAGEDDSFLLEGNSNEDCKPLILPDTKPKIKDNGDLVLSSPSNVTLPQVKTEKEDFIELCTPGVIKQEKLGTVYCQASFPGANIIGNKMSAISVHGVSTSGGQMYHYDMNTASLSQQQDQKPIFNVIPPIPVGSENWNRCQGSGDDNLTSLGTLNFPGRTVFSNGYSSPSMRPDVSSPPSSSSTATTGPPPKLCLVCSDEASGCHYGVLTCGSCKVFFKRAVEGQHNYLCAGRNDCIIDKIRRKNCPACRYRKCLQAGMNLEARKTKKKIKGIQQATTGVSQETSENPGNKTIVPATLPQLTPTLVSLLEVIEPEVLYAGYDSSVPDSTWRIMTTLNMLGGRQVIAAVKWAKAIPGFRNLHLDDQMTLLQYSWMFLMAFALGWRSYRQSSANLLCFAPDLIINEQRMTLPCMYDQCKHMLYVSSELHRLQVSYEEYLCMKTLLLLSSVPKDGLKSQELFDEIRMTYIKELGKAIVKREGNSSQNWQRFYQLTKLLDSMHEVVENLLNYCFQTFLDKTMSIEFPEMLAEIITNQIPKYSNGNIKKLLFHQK

Compound	Potency [1]	Potency [2]	Potency [3]	Potency [4]	Potency [5]	Potency [6]	outcome [7]	Potency [8]	Potency [9]	Potency [10]	Potency [11]	Potency [12]	Potency [13]	Potency [14]	Potency [15]	Potency [16]	Potency [17]	Potency [18]	Potency [19]	Potency [20]
CC(=O)[C@H]1CC[C@H]2[C@@H]3CC=C4C[C@@H](O)CC[C@]4(C)[C@H]3CC[C@]12C	inactive	inactive	inactive	inactive	inactive	inactive	inactive	inactive	inactive	inactive	inactive	inactive	inactive	inactive	inactive	inactive				
Cc1cccc(Nc2ccccc2C(=O)O)c1C	inactive	inactive	inactive	inactive	inactive	inactive	inactive	inactive	inactive	inactive	inactive		inactive	inactive	inactive	inactive	inactive	inactive		
Cc1ccc(C(C)(C)C)c(O)c1	inactive	inactive		inactive	inactive	inactive	inactive	inactive	inactive	inactive	inactive	inactive	inactive	inactive	inactive	inactive			26.4 µM (active) and 17.2 µM (active)	
CC1(C)NC(=O)N(c2ccc([N+](=O)[O-])c(C(F)(F)F)c2)C1=O	inactive	inactive	inactive	inactive	inactive	inactive	inactive	inactive	inactive	inactive	inactive	inactive	inactive	inactive	inactive	inactive				
Nc1ccc2c(c1)C(=O)c1ccccc1C2=O	4.77 µM (active) and 7.7 µM (active)	inactive	inactive	inactive	inactive	inactive	inactive	inactive	inactive	inactive	inactive	inactive	inactive	inactive		inactive	inactive		268 nM (active) and 386 nM (active)	
COc1ccc2nc(N)sc2c1	inactive		inactive	inactive	inactive	inactive	inactive	inactive	inactive	inactive	inactive		inactive	inactive	inactive	inactive	inactive	inactive	inactive	
c1ccc2c(c1)ccc1ncccc12	inactive		inactive	inactive	inactive	inactive	inactive	inactive	inactive	inactive	inactive	inactive	inactive	inactive	inactive	inactive	inactive	inactive	27.3 µM (active)	
CCCN1C=CN(C)C1	inactive	inactive	inactive	inactive	inactive	inactive	inactive	inactive	inactive	inactive	inactive	inactive	inactive	inactive		inactive			inactive	
CCCCCCOCCOCCO		inactive	inactive	inactive	inactive	inactive	inactive	inactive	inactive	inactive	inactive	inactive	inactive	inactive		inactive	inactive	inactive	inactive	
C=C[C@H]1CN2CC[C@H]1C[C@@H]2[C@@H](O)c1ccnc2ccc(OC)cc12	inactive		inactive	inactive	inactive	inactive	inactive	inactive	inactive	inactive	inactive		inactive	inactive		inactive				
CC(=O)O[C@]1(C(C)=O)CC[C@H]2[C@@H]3C=C(Cl)C4=CC(=O)CC[C@]4(C)[C@H]3CC[C@@]21C	inactive		inactive	inactive	inactive	inactive	inactive	inactive	inactive	inactive	inactive	inactive	inactive	inactive		inactive				
C=C[C@H]1CN2CC[C@H]1C[C@H]2[C@H](O)c1ccnc2ccc(OC)cc12	inactive		inactive	inactive	inactive	inactive	inactive	inactive	inactive	inactive	inactive	inactive	inactive	inactive		inactive			inactive	
O=C(CCCN1CCC(O)(c2ccc(Cl)cc2)CC1)c1ccc(F)cc1		inactive		inactive	inactive	inactive	inactive	inactive	inactive	inactive	inactive	inactive	inactive	inactive	inactive	inactive	inactive			inactive
Cc1ccc(/C(=C\CN2CCCC2)c2ccccn2)cc1		inactive		inactive	inactive	inactive	inactive	inactive	inactive	inactive	inactive	inactive	inactive	inactive		inactive			inactive	
